The values below come from PubChem BioAssay AID504652 (National Center for Advancing Translational Sciences (NCATS), 2011).

In all, about 360,000 compounds went through this assay and about 11,000 (3.1%) were called active. The sample as a whole holds a higher share of actives than the screen did. A number with no mark means an inactive call. Cut-off read from the data, not from the text of the source: active = activity change below about -30%; inactive = the rest.
% is set by controls: 0 for no effect and ±100 for the full control effect.

D(1A) dopamine receptor (Homo sapiens), sequence (P21728 whole entry, looked up): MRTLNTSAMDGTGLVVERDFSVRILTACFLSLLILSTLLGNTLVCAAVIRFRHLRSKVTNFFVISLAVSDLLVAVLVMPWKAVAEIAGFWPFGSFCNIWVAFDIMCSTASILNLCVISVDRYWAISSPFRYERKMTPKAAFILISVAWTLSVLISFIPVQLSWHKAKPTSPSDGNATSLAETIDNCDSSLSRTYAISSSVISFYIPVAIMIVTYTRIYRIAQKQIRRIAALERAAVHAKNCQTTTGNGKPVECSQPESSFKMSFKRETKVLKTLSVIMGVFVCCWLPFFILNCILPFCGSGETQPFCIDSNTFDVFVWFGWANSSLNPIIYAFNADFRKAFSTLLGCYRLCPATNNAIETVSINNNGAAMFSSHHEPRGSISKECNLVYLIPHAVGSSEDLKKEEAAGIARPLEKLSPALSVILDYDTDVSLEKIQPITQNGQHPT

For the test, the target named is D(1A) dopamine receptor (Homo sapiens) (UniProt P21728). Briefly: Antagonist of Human D 1 Dopamine Receptor: qHTS. As to conditions: HEK293 TREx D1 cells, calcium flux, dopamine EC80; at 10 µM; stronger effect = lower value. An excerpt:
Dopamine receptors (DARs) are involved in the etiology and/or therapy of a number of neuropsychiatric and endocrine disorders. For instance, all receptor-based antiparkinsonian drugs work via stimulating the […] DAR subtype whereas all FDA-approved antipsychotic agents are antagonists of this receptor. […] There are three different types of allosteric modulators that we are seeking, two of which will stimulate or augment receptor signaling, allosteric agonists and potentiators, while the third, allosteric antagonists, will attenuate receptor signaling. The present primary screening assay measures compound antagonism after an EC80 addition of dopamine by tracking calcium flux in a […], inducible Hek293 Trex D1 cell line. NIH Chemical Genomics Center [NCGC] NIH Molecular Libraries Probe Centers Network [MLPCN] MLPCN Grant: NS064831-01 Assay Submitter (PI): David Sibley
Freshly passaged cells are plated in 1536 well black, clear bottom plates at a density of 4000 cells/well in 3 ul of complete media containing 1x tetracycline inducer. After an overnight incubation at 30 C in 5% CO2, cells are loaded with 2 ul of the no wash Calcium Assay Kit (ABD Bioquest) and incubated at room temperature for 30 to 90 minutes. Agonist read: A 10 cycle (1 second/cycle) baseline measurement is taken and then the FDSS online 1536 pintool delivers 23 nl of compound library (as well as dopamine controls) to the plate. The plate is measured for kinetically at 1 cycle/sec for 180 seconds. Following the 180 second read, 1 ul of an EC80 (negative modulation assay) is delivered by an onboard pipette head. Measurements are taken kinetically for an additional 180 seconds.
(Quantitative high-throughput screening tests each substance at several concentrations.)
`Cc1ccc(CSc2nc3cccnc3n2Cc2ccc(C(=O)NC3CC3)cc2)cc1`: the activity change, negative = inhibition was -0.852%.

For `CC(=O)c1ccc(NC(=O)c2nc3nc(C)cc(C(F)F)n3n2)cc1`, the activity change, negative = inhibition is 6.33%.

As to `CCOc1ccc(Nc2oc(/C=C/c3ccc(F)cc3)nc2C#N)cc1`, the activity change, negative = inhibition is -2.32%.

On to `COc1ccc([C@H]2CC(=O)C=C(/C=C/c3ccccc3)C2)cc1`, for which the activity change, negative = inhibition was 3.37%.

For the compound `Cc1ccc(-c2cc(N)n(Cc3cccc(Cl)c3)n2)cc1`, the activity change, negative = inhibition was -6.88%.

Consider `O=C(Cn1c(=O)n(Cc2ccccc2)c(=O)c2sc3ccccc3c21)Nc1ccccc1F`, for which the activity change, negative = inhibition is 0.434%.

`CC(C)c1ccc(NC(=O)C2CCN(c3nc(-c4ccc(C(C)C)cc4)no3)CC2)cc1`: the activity change, negative = inhibition is -20.6%.

Consider `CCOC(=O)CN1C(C(=O)c2ccccc2)=C(OC(=O)C(C)(C)C)c2ccccc2S1(=O)=O`, for which the activity change, negative = inhibition was -13.9%.

Take `COc1ccc(CCNC(=O)CN2CCC(n3nnc4cc(F)ccc43)CC2)cc1OC`: the activity change, negative = inhibition is -3.98%.

Take `Cc1ccc(OCC(=O)OCc2cc(=O)n3nc(C4CC4)sc3n2)cc1C`: the activity change, negative = inhibition is 5.56%.

Take `Cc1cc(C)cc(NC(c2nnc(-c3cccc(F)c3)o2)c2ccc(F)cc2Cl)c1` (configuration not stated): the activity change, negative = inhibition was 12.4%.

On to `Brc1cccc(-c2nnn3c2nc(NC2CCCCC2)c2ccccc23)c1`, for which the activity change, negative = inhibition was 11.9%.

`COc1ccc(NC(=O)C2=CC(c3ccc(OC)c(OC)c3)=NS(=O)(=O)N2C)cc1`: the activity change, negative = inhibition is -44.8% (active).

For `O=C(CSc1ncn[nH]1)Nc1nsc(-c2ccccc2)n1`, the activity change, negative = inhibition was 1.31%.

With `CCN1CCN(CCCNC(=O)c2ccc3c(c2)sc2nc(-c4ccc(OC)cc4)cn23)CC1`, the activity change, negative = inhibition is -14.6%.

In the case of `COc1ccc(C(C[N+](=O)[O-])n2nc(C)cc2C)cc1` (configuration not stated), the activity change, negative = inhibition was 13.7%.

Turning to `Cc1cccc(C(=O)Nc2ccc(-c3nc4ncccc4o3)cc2C)c1`, the activity change, negative = inhibition is -4.33%.

For the compound `O=S(=O)(Nc1ccccc1Br)c1cccs1`, the activity change, negative = inhibition is 11.5%.

For the compound `CC(C)CC(=O)N=C1SC2CS(=O)(=O)CC2N1CCc1ccccc1` (configuration not stated), the activity change, negative = inhibition is 4.43%.

Take `CC(=O)c1ccc(NC(=O)CSc2nc(-c3ccccc3F)nc3c2c(=O)n(C)c(=O)n3C)cc1`: the activity change, negative = inhibition was -0.158%.

For the compound `Cc1cccc(N2CCN(C(=O)c3cc4c(=O)oc5ccccc5c4s3)CC2C)c1` (configuration not stated), the activity change, negative = inhibition was -15.4%.

Consider `COc1ccc(-c2c(C)c3ccc(O)c(CN4CCN(C)CC4)c3oc2=O)cc1OC`, for which the activity change, negative = inhibition was -44.5% (active).

In the case of `Cc1cccc2c1-c1sc(C(=O)Nc3ccc(F)cc3F)cc1CO2`, the activity change, negative = inhibition is -14.5%.

On to `Cc1ccc2nc(SCC(=O)NC3CCCC3)[nH]c2c1`, for which the activity change, negative = inhibition is 1.64%.

On to `OCc1cnc(SCc2ccc(F)cc2)n1Cc1ccc(F)cc1`, for which the activity change, negative = inhibition is -1.85%.

With `CCOc1ccc(S(=O)(=O)c2cn(Cc3ccc(OC)cc3)c3ccc(F)cc3c2=O)cc1`, the activity change, negative = inhibition is -3.59%.

On to `Cc1ccc(C(=O)Nc2cc3c(cc2N2CCCC2)n(C)c(=O)c(=O)n3C)cc1`, for which the activity change, negative = inhibition is 16%.

As to `CCc1ccc(C(=O)N2CCN(S(=O)(=O)c3sc(C(=O)O)c(C)c3C(=O)O)CC2)cc1`, the activity change, negative = inhibition was -68.6% (active).

On to `CCOc1ccc(NC(=O)C(CC(C)C)N2Cc3ccccc3C2=O)cc1` (configuration not stated), for which the activity change, negative = inhibition was 6.62%.

On to `Cc1ccc2nc(COc3ccc(NC(=O)COc4ccccc4F)cc3)cc(=O)n2c1`, for which the activity change, negative = inhibition is 0.203%.

Regarding `COc1ccc(/C(N)=N/OC(=O)Cc2ccccc2)cc1`, the activity change, negative = inhibition was 3.45%.

`CC(C)(C)c1ccc(C(=O)NCC(c2ccc(Cl)cc2)N2CCOCC2)cc1` (configuration not stated): the activity change, negative = inhibition is -13.3%.

`Cc1cccc(C(CC(=O)NCC2(c3ccccc3)CCCC2)c2ccccc2)c1O` (configuration not stated): the activity change, negative = inhibition was -31% (active).

On to `Cc1cccc(N2CCN(C(=O)CCSCc3ccccc3F)CC2)c1C`, for which the activity change, negative = inhibition is 10%.

For the compound `CCC(=O)c1ccc(OCC(=O)Nc2ccc(N3CCCCC3)cc2)cc1`, the activity change, negative = inhibition was 16.6%.

Regarding `COc1ccc(NC(=O)CCc2nnc3n(CC(C)C)c(=O)c4ccccc4n23)cc1OC`, the activity change, negative = inhibition is 12%.

Regarding `Nn1c(SCC(=O)NC(=O)NC2CCCC2)nnc1-c1ccccc1F`, the activity change, negative = inhibition is -31.8% (active).

`Cc1ccc(S(=O)(=O)N(Cc2nc(-c3ccc(Cl)cc3)no2)C2CCCCC2)cc1`: the activity change, negative = inhibition is -2.35%.

Consider `Cc1ccc(Nc2nc3ccccc3nc2-n2nc(C)cc2C)c(Cl)c1`, for which the activity change, negative = inhibition is 6.62%.

Turning to `CCc1ccccc1NC(=O)CSc1nnc(-c2ccccc2)c(-c2ccccc2)n1`, the activity change, negative = inhibition is 6.16%.

As for `COc1ccc(S(=O)(=O)N2CCCC2)c(C)c1C`, the activity change, negative = inhibition is -24.6%.

Regarding `CCOC(=O)c1c(NC(=O)/C=C/c2ccc(OC)cc2)sc2c1CCC(C)C2` (configuration not stated), the activity change, negative = inhibition is -4.93%.

For the compound `Nc1nc(NC(=O)/C=C/c2ccc(F)cc2)nn1-c1ccccc1`, the activity change, negative = inhibition was 8.35%.

For `COc1ccc(S(=O)(=O)N2CCCCC2)cc1Br`, the activity change, negative = inhibition is -47.9% (active).

Take `Cc1nn(-c2ccc(F)cc2)c(-n2cccc2)c1C(=O)N1CCN(c2ccccc2)CC1`: the activity change, negative = inhibition was 21%.

For `Cc1ccc(CNC(=O)CCNS(=O)(=O)c2ccc3c(c2)oc(=O)n3C)cc1`, the activity change, negative = inhibition was -2.95%.

Turning to `CCC1SC2=NCCN2C1(O)c1ccc(Cl)cc1` (configuration not stated), the activity change, negative = inhibition was -31.5% (active).

With `Cc1nnc(SCc2cc(=O)c3cc(F)ccc3[nH]2)n1C`, the activity change, negative = inhibition is -67.4% (active).

Consider `Cc1ccc(C)c(S(=O)(=O)c2nnn3c2nc(N2CCOCC2)c2sccc23)c1`, for which the activity change, negative = inhibition is -17.7%.

`Cc1nc(NC2=NC(C(=O)Nc3ccc(Cl)cc3)CC(=O)N2)nc2ccccc12` (configuration not stated): the activity change, negative = inhibition was -50.2% (active).

Consider `NS(=O)(=O)c1ccc(Nc2nc(-c3ccccc3)cs2)cc1`, for which the activity change, negative = inhibition is -31.8% (active).

Consider `COc1cn(CC(=O)Nc2cccc(C)c2C)c(CN2CCCCC2)cc1=O`, for which the activity change, negative = inhibition is -18.9%.

As to `Cn1c(Cn2nnc3ccccc32)nnc1SCC(=O)c1ccccc1F`, the activity change, negative = inhibition is -30.4% (active).

In the case of `Cc1cccc(OCCSc2nc3ccccc3n2CC(=O)N2CCCCC2)c1C`, the activity change, negative = inhibition is -17.2%.

Consider `O=C(CN1C(=O)COc2ccc(S(=O)(=O)N3CCOCC3)cc21)N1CCN(c2cccc(Cl)c2)CC1`, for which the activity change, negative = inhibition was -5.01%.

`O=S(=O)(Nc1cc(S(=O)(=O)N2CCOCC2)ccc1N1CCCC1)c1cccs1`: the activity change, negative = inhibition was -6.97%.

Consider `O=C(Cn1c(-c2cccs2)cc2ccccc21)NCCc1ccc(Cl)cc1`, for which the activity change, negative = inhibition is -2.26%.
